4 compounds from article PMC6792352, “Limited Chemical Structural Diversity Found to Modulate Thyroid Hormone Receptor in the Tox21 Chemical Library” (Environmental Health Perspectives, 2019) can be followed below.

The structures appear in SMILES notation.

For the assay, the system named is thyroid hormone receptor (endogenous TRα and TRβ). Also on record: species or system GH3-TRE-Luc (rat pituitary); GH3-TRE-Luc luciferase reporter, antagonist mode against 1 nM T3, loss of signal, qHTS. The note with it: read-out: Average AC50 (uM) GH3-TRE-Antag, antagonist mode, 1 nM T3, no GH3 cytotoxicity hit.
`C#C[C@]1(O)CC[C@H]2[C@@H]3CCC4=CC(=O)CC[C@@H]4[C@H]3C(=C)C[C@@]21CC` [Etonogestrel]: the AC50 (in general, the midpoint of the concentration-response curve, whichever way the signal moves) was 19.5 µM.

Regarding `C#C[C@]1(O)CC[C@H]2[C@@H]3CCc4cc(OC)ccc4[C@H]3CC[C@@]21C` [Mestranol], the AC50 turned out to be 21.8 µM.

As for `Cc1ccc(Cl)c(Nc2ccccc2C(=O)O)c1Cl` [Meclofenamate sodium], the AC50 turned out to be 30.6 µM.

As for `CCCCCCCCc1ccc(S(=O)(=O)O)cc1` [Sodium 4-octylbenzenesulfonate], the concentration at half-maximal activity (AC50) is 53 µM.
